# Reference: PubChem BioAssay (NCATS)
# Results filed as inconclusive are left out. A call without a number means that no potency is given here. Values without a mark were called inactive. Activity calls are given as the source filed them. Calls come from the whole dose curve; as a rule, active = well fitted cell-killing curve with a large enough effect; inconclusive = small, poorly fitted or top-dose-only effect, or effect the other way; inactive = flat fitted curve, though single readings scatter.
# Experiments:
# Test in all cases: Primary qHTS to identify gynecologic anti-cancer compounds using libraries of approved drugs and bioactive compounds (AID 1345084); note: nearly all actives have a fitted effect of over 55% in size
# Settings in all cases: Gynecologic cancer cell panel viability, ATPlite luminescence, 48 h; series mostly up to 57.5 µM
# PA-1 = test system: PA-1
# In short: (§1)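 48 h compound exposure at 37 C, 5% CO2; five-point qHTS. ATPlite luminescence readout of cell ATP.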
# Tov-21-G = test system: Tov-21-G
# In short: as §1
# Tov112D = test system: Tov112D
# In short: as §1
# Potency is the fitted concentration of half-maximal effect.
smiles,measurement,setting,value
CCN(Cc1cccnc1)C(=O)CN(c1ccc(OC)nc1)S(=O)(=O)c1ccccc1C,Potency,PA-1,inactive
same,Potency,Tov-21-G,inactive
same,Potency,Tov112D,inactive
N#Cc1c(Oc2ccc(F)c(NC(=O)Cc3cccc(C(F)(F)F)c3)c2)ccc2nc(NC(=O)C3CC3)sc12,Potency,PA-1,8.91 µM (active)
same,Potency,Tov-21-G,7.94 µM (active)
CC(C)CCC(=O)CC1c2ccccc2C(=O)N1c1ccc2ccc(Cl)nc2n1 (centres undefined),Potency,PA-1,inactive
same,Potency,Tov-21-G,inactive
same,Potency,Tov112D,8.91 µM (active)
CCCOc1ccc(-c2nc(OC)c3ccccc3n2)cc1,Potency,PA-1,inactive
same,Potency,Tov-21-G,inactive
same,Potency,Tov112D,inactive
Cc1cc(C(=O)N2Cc3cnn(C)c3Nc3ccccc32)ccc1CNC(=O)N1CCC[C@H]1C(=S)N1CCCN(C)CC1,Potency,PA-1,inactive
same,Potency,Tov-21-G,inactive
same,Potency,Tov112D,inactive
CC(=O)c1cc(C(=O)N[C@@H](C)Cn2ccc(-c3ccc(C#N)c(Cl)c3)n2)[nH]n1,Potency,PA-1,inactive
same,Potency,Tov-21-G,inactive
same,Potency,Tov112D,inactive
OCCc1ccc(O[C@@H]2O[C@H](CO)[C@@H](O)[C@H](O)[C@H]2O)cc1,Potency,PA-1,inactive
same,Potency,Tov-21-G,inactive
same,Potency,Tov112D,inactive
CC(=O)SCC(=O)c1ccc(NS(=O)(=O)c2ccc(OCCCN(C)C)cc2)nc1,Potency,PA-1,2.82 µM (active)
same,Potency,Tov-21-G,11.2 µM (active)
CC1(C)C=CN2C(=O)C3=CCCN3C(=O)[C@@H]2C[C@@]12Nc1ccccc1C2=O,Potency,PA-1,inactive
same,Potency,Tov-21-G,inactive
same,Potency,Tov112D,inactive
C[C@@H]1O[C@@H](O[C@@H]2[C@@H](O)[C@H](O[C@H]3CC[C@@]4(C)C(CC[C@]5(C)C4CC=C4[C@@H]6CC(C)(C)CC[C@]6(C(=O)O[C@@H]6O[C@H](CO)[C@@H](O)[C@H](O)[C@H]6O)CC[C@]45C)C3(C)C)O[C@H](C(=O)O)[C@H]2O)[C@H](O)[C@H](O)[C@H]1O (some centres undefined),"activity change, negative = cytotoxicity",PA-1,2.04% [at 11.6 µM]
same,"activity change, negative = cytotoxicity",Tov-21-G,1.47% [at 11.6 µM]
same,"activity change, negative = cytotoxicity",Tov112D,5.96% [at 11.6 µM]
O=S(=O)(c1ccccc1)c1cnc2c(N3CCNCC3)cccc2c1,Potency,PA-1,inactive
same,Potency,Tov-21-G,inactive
CC1CC(O)/C=C/C(O)C(O)CC(=O)Cc2c(Cl)c(O)cc(O)c2C(=O)O1 (centres undefined),Potency,PA-1,inactive
same,Potency,Tov-21-G,inactive
same,Potency,Tov112D,inactive
C=C(C(=O)O)[C@H]1C[C@]2(C)[C@@H](O)CC[C@]23O[C@H]1C[C@@H]3C,Potency,PA-1,inactive
same,Potency,Tov-21-G,inactive
same,Potency,Tov112D,inactive
C[C@@H]1O[C@@H](O[C@@H]2[C@@H](O)[C@H](O[C@H]3[C@H](O[C@H]4CC[C@@]5(C)C(CC[C@]6(C)C5CC=C5[C@@H]7CC(C)(C)CC[C@]7(C(=O)O[C@@H]7O[C@H](CO)[C@@H](O)[C@H](O)[C@H]7O[C@@H]7O[C@@H](C)[C@H](O[C@@H]8O[C@@H](C)[C@H](O)[C@@H](O)[C@H]8O)[C@@H](O)[C@H]7O)CC[C@]56C)[C@@]4(C)CO)O[C@H](C(=O)O)[C@@H](O)[C@@H]3O)O[C@H](CO)[C@H]2O)[C@H](O)[C@H](O)[C@H]1O (some centres undefined),"activity change, negative = cytotoxicity",PA-1,2.55% [at 6.55 µM]
same,"activity change, negative = cytotoxicity",Tov-21-G,-1.58% [at 6.55 µM]
same,"activity change, negative = cytotoxicity",Tov112D,10.3% [at 6.55 µM]
CCC(=O)O[C@H]1C(C)(C)[C@H]([C@@H](O)C(=O)OC)[C@]2(C)C(=O)[C@@]1(O)[C@H]1O[C@]13C1CC(=O)O[C@@H](c4ccoc4)[C@]1(C)CCC32 (some centres undefined),Potency,PA-1,inactive
same,Potency,Tov-21-G,inactive
same,Potency,Tov112D,inactive
CO[C@H]1C[C@@H]2CC[C@@H](C)[C@@](O)(O2)C(=O)C(=O)N2CCCC[C@H]2C(=O)O[C@H]([C@H](C)C[C@H]2CC[C@@H](OP(C)(C)=O)[C@H](OC)C2)CC(=O)[C@H](C)/C=C(\C)[C@@H](O)[C@@H](OC)C(=O)[C@H](C)C[C@H](C)/C=C/C=C/C=C/1C,Potency,PA-1,inactive
same,Potency,Tov-21-G,inactive
same,Potency,Tov112D,inactive
CCOc1ccc(NC(=S)N2CCC(C(O)(c3ccccc3)c3ccccc3)CC2)cc1,Potency,PA-1,inactive
same,Potency,Tov-21-G,inactive
same,Potency,Tov112D,inactive
Cc1cccc(C)c1-n1c(=O)c2cnc(Nc3ccc(N4CCN(C)CC4)cc3)nc2n2c3ccccc3nc12,Potency,PA-1,7.94 µM (active)
same,Potency,Tov-21-G,0.398 µM (active)
same,Potency,Tov112D,8.91 µM (active)
CC[C@]1(O)CC2CN(CCc3c([nH]c4ccccc34)[C@@](C(=O)OC)(c3cc4c(cc3OC)N(C=O)[C@H]3[C@@](O)(C(=O)OC)[C@H](OC(C)=O)[C@]5(CC)C=CCN6CC[C@]43[C@@H]65)C2)C1 (some centres undefined),Potency,PA-1,0.126 µM (active)
same,Potency,Tov-21-G,0.126 µM (active)
same,Potency,Tov112D,0.158 µM (active)
Cc1cc(C(N)=O)ccc1-n1c(CCC(=O)O)ccc1-c1ccc(-n2ccnc2)cc1,Potency,PA-1,inactive
same,Potency,Tov-21-G,inactive
same,Potency,Tov112D,inactive
CC1OC(OC2C(OC3C(O[C@H]4CC[C@@]5(C)C(CC[C@]6(C)C5C(=O)C=C5C7CC(C)(C)CC(O)[C@]7(C)CC[C@]56C)C4(C)C)OC(C(=O)O)C(O)C3O)OCC(O)C2O)C(O)C(O)C1O (some centres undefined),"activity change, negative = cytotoxicity",PA-1,-3.12% [at 11.6 µM]
same,"activity change, negative = cytotoxicity",Tov-21-G,2.59% [at 11.6 µM]
same,"activity change, negative = cytotoxicity",Tov112D,-1.77% [at 11.6 µM]
C[C@@H]1O[C@@H](O[C@@H]2[C@@H](O)[C@@H](O[C@]3(CO)O[C@H](CO)[C@@H](O)[C@@H]3OC(=O)/C=C/c3ccc(O)cc3)O[C@H](CO)[C@H]2OC(=O)/C=C/c2ccc(O)cc2)[C@H](O)[C@H](O)[C@H]1O[C@@H]1O[C@@H](C)[C@H](O[C@@H]2OC[C@](O)(CO)[C@H]2O)[C@@H](O)[C@H]1O,"activity change, negative = cytotoxicity",PA-1,32.6% [at 11.6 µM]
same,"activity change, negative = cytotoxicity",Tov-21-G,7.09% [at 11.6 µM]
same,"activity change, negative = cytotoxicity",Tov112D,12.6% [at 11.6 µM]
Cc1cc(NC(=O)Nc2ccc(F)c(F)c2)n(-c2ccccc2)n1,Potency,PA-1,inactive
same,Potency,Tov-21-G,inactive
same,Potency,Tov112D,inactive
C[C@@H]1CC[C@]2(C(=O)O)CC[C@]3(C)C(=CCC4[C@@]5(C)C[C@@H](O)[C@H](O)[C@@](C)(CO)C5CC[C@]43C)C2[C@]1(C)O (some centres undefined),Potency,PA-1,inactive
same,Potency,Tov-21-G,inactive
same,Potency,Tov112D,inactive
CC(Nc1ncnc2nc[nH]c12)c1cc2cccc(Cl)c2c(=O)n1-c1ccccc1 (centres undefined),Potency,PA-1,inactive
same,Potency,Tov-21-G,inactive
same,Potency,Tov112D,inactive
O=C(O)c1ccc(CN2CCC(CN[C@@H]3C[C@H]3c3ccccc3)CC2)cc1,Potency,PA-1,inactive
same,Potency,Tov-21-G,inactive
same,Potency,Tov112D,inactive
C=C(C(=O)O)[C@@H]1CC[C@@]2(C)CC[C@H](O)[C@@]2(C(C)=O)C1,Potency,PA-1,inactive
same,Potency,Tov-21-G,inactive
same,Potency,Tov112D,inactive
COc1cc(NC(=O)Nc2cccc(CNC(=O)O[C@H]3CCOC3)c2)ccc1-c1cnco1,Potency,PA-1,1.41 µM (active)
same,Potency,Tov-21-G,8.91 µM (active)
same,Potency,Tov112D,inactive
CO[C@H]1O[C@@H]2O[C@]3(C)CC[C@H]4[C@H](C)CC[C@@H]([C@H]1C)[C@@]24OO3,Potency,PA-1,inactive
same,Potency,Tov-21-G,inactive
same,Potency,Tov112D,inactive
CC(O)/C=C/C1C(C)C(O[C@@H]2O[C@H](CO)[C@@H](O)[C@H](O)[C@H]2O)C(O)CC1(C)C (some centres undefined),Potency,PA-1,inactive
same,Potency,Tov-21-G,inactive
same,Potency,Tov112D,inactive
CC1=CCC(C(C)(C)O[C@@H]2O[C@H](CO[C@@H]3O[C@@H](C)[C@H](O)[C@@H](O)[C@H]3O)[C@@H](O)[C@H](O)[C@H]2O)CC1 (some centres undefined),Potency,PA-1,inactive
same,Potency,Tov-21-G,inactive
same,Potency,Tov112D,inactive
CC[C@]12C=CCN3CC[C@@]4(c5cc([C@@]6(C(=O)OC)C[C@H]7C[C@@H](C(C)(F)F)CN(Cc8c6[nH]c6ccccc86)C7)c(OC)cc5N(C)[C@H]4[C@@](O)(C(=O)OC)[C@@H]1OC(C)=O)[C@@H]32,Potency,PA-1,0.355 µM (active)
same,Potency,Tov-21-G,0.562 µM (active)
same,Potency,Tov112D,0.251 µM (active)
CC1=CC(=O)[C@]2(O[C@@H]3O[C@@H](C)[C@H](O)[C@@H](O)[C@H]3OC(=O)/C=C/c3ccccc3)C=CO[C@@H](O[C@@H]3O[C@H](CO)[C@@H](O)[C@H](O)[C@H]3O)[C@H]12,Potency,PA-1,inactive
same,Potency,Tov-21-G,inactive
same,Potency,Tov112D,inactive
COC(=O)C(C)C1CCC2(C)C(=O)C=CC(C)(O)C2C1O (centres undefined),Potency,PA-1,inactive
same,Potency,Tov-21-G,inactive
same,Potency,Tov112D,inactive
CC(NC(=O)CCc1nc2ccccc2c(=O)[nH]1)c1ccccc1 (centres undefined),Potency,PA-1,inactive
same,Potency,Tov-21-G,inactive
same,Potency,Tov112D,inactive
CCC(O)C(C)C1CCC(C(C)C(=O)O)O1 (centres undefined),Potency,PA-1,inactive
same,Potency,Tov-21-G,inactive
same,Potency,Tov112D,inactive
COc1ccc([C@@H]2OC[C@H]3[C@@H]2CO[C@@H]3c2ccc(OC3OC(CO)C(O)C(O)C3O)c(OC)c2)cc1OC (some centres undefined),Potency,PA-1,inactive
same,Potency,Tov-21-G,inactive
same,Potency,Tov112D,inactive
CC(C)(O)c1ccc2c(c1)C(O)C[C@H]1[C@](C)(C(=O)O)CCC[C@]21C (some centres undefined),Potency,PA-1,inactive
same,Potency,Tov-21-G,inactive
same,Potency,Tov112D,inactive
CS(=O)(=O)c1ccc([C@H](CC2CCCC2)C(=O)Nc2nccs2)cc1,Potency,PA-1,inactive
same,Potency,Tov-21-G,inactive
same,Potency,Tov112D,inactive
CC#CC(=O)N1CCC[C@H]1c1nc(-c2ccc(C(=O)Nc3ccccn3)cc2)c2c(N)nccn12,Potency,PA-1,inactive
same,Potency,Tov-21-G,inactive
same,Potency,Tov112D,inactive
CC(=O)OC1CC2C3(C)CCC(OC(=O)CC(=O)O)C(C)(C)C3CCC2(C)C2(C)CCC(C3(C)CCC(=O)O3)C12 (centres undefined),Potency,PA-1,inactive
same,Potency,Tov-21-G,inactive
same,Potency,Tov112D,inactive
O=C(Cc1ccc(-c2ccccc2)cc1)NC1CCC1,Potency,PA-1,inactive
same,Potency,Tov-21-G,inactive
same,Potency,Tov112D,inactive
N[C@@]1(C(=O)O)CC[C@H]2[C@H](C(=O)O)[C@H]21,Potency,PA-1,inactive
same,Potency,Tov-21-G,inactive
same,Potency,Tov112D,inactive
COc1ccc(CNC(=O)c2sc3nc(C)cc(C)c3c2N)cc1,Potency,PA-1,inactive
same,Potency,Tov-21-G,inactive
same,Potency,Tov112D,inactive
C/C(=C/CO)CC[C@@H]1[C@@](C)(O)CCC2C(C)(C)CCC[C@]21C (some centres undefined),Potency,PA-1,inactive
same,Potency,Tov-21-G,inactive
same,Potency,Tov112D,inactive
C=C[C@@](C)(O)CC/C=C(\C)C(=O)O[C@@H]1[C@@H]2O[C@]2(C)[C@H]2[C@H](O[C@@H]3O[C@H](CO)[C@@H](O)[C@H](O)[C@H]3O)OC=C[C@@]12O,Potency,PA-1,inactive
same,Potency,Tov-21-G,inactive
same,Potency,Tov112D,inactive
OCC(CO[C@@H]1O[C@H](CO)[C@@H](O)[C@H](O)[C@H]1O)c1ccc2c(c1)OCO2 (some centres undefined),Potency,PA-1,inactive
same,Potency,Tov-21-G,inactive
same,Potency,Tov112D,inactive
C[C@@]1(O)[C@H](O)[C@@H](CO)O[C@H]1n1ccc(N)nc1=O,Potency,PA-1,inactive
same,Potency,Tov-21-G,inactive
same,Potency,Tov112D,inactive
CN1c2ccccc2C(=O)N2CCC3c4ccccc4NC3C21 (centres undefined),Potency,PA-1,4.47 µM (active)
same,Potency,Tov-21-G,6.31 µM (active)
same,Potency,Tov112D,1.78 µM (active)
